Measurements as given in PubChem BioAssay (Tox21).
Records with an inconclusive call do not appear. A call without a number means that no potency is given here. Active and inactive are the calls of the source. Unless noted, calls follow the shape of the dose curve; as a rule, active = well fitted curve in the direction sought with a large enough effect in the repeat runs; inconclusive = weak or mixed curves; inactive = no such curve, though single readings can be large; an effect the other way counts as inactive or inconclusive.

What was measured:
[1] = qHTS assay to test for compound auto fluorescence at 535 nm (green) in HEK293 cells (AID 720680)
[2] = qHTS assay to test for compound auto fluorescence at 460 nm (blue) in HEK293 cell free culture (AID 720681)
Outline: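 Test compounds were pinned into cell-free culture medium (DMEM with 10% FBS) and fluorescence was read directly at Ex/Em 405/460 nm. Signals were expressed as fluorescence equivalents of triamterene, with DMSO vehicle as control.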

[3] = qHTS assay to test for compound auto fluorescence at 535 nm (green) in HEK293 cell free culture (AID 720682)
Outline: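 No cells present: wells hold DMEM supplemented with 10% FBS, into which compound or vehicle is pinned. Green emission is then recorded (485 nm excitation, 535 nm emission) and scaled to fluorescein.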

[4] = qHTS assay to test for compound auto fluorescence at 590 nm (red) in HEK293 cell free culture (AID 720683)
Outline: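 Tox21 10K library compounds were pinned into cell-free DMEM with 10% FBS and fluorescence was read at excitation 540 nm. Activity is expressed as Rose Bengal sodium equivalency.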

[5] = qHTS assay to test for compound auto fluorescence at 590 nm (red) in HepG2 cell free culture (AID 720684)
Outline: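 Readout: intrinsic compound fluorescence at 590 nm emission after 540 nm excitation, scaled to Rose Bengal sodium. Matrix was cell-free MEM with 10% FBS; DMSO vehicle wells served as control.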

[6] = qHTS assay to test for compound auto fluorescence at 460 nm (blue) in HepG2 cell free culture (AID 720685)
Outline: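 Cell-free plates of MEM plus 10% FBS received 23 nL compound or DMSO vehicle; blue-channel (405/460 nm) intensity scored against triamterene as reference fluorophore.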

[7] = qHTS assay to test for compound auto fluorescence at 535 nm (green) in HepG2 cell free culture (AID 720686)
[8] = qHTS assay to test for compound auto fluorescence at 460 nm (blue) in HepG2 cells (AID 720687)
Outline: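 Cells (2,000/well in MEM with 10% FBS) attached overnight at 37 C, then were exposed to compound or DMSO for 1 hr at 37 C, 5% CO2. Fluorescence read at Ex/Em 405/460 nm, expressed as triamterene-equivalent signal.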

[9] = target: Glucocorticoid receptor (Homo sapiens) (UniProt P04150); assay: qHTS assay to identify small molecule agonists of the glucocorticoid receptor (GR) signaling pathway (AID 720691; active = well fitted activation curve with a large enough effect in the signal ratio in the repeat runs, not every such curve was filed as active; the % refers to the signal ratio); details: GR-bla HeLa, beta-lactamase reporter ratio, 18 h; activation: at 62.4 µM (top of the series)
Chain of Glucocorticoid receptor (Homo sapiens) (P04150 whole entry, looked up): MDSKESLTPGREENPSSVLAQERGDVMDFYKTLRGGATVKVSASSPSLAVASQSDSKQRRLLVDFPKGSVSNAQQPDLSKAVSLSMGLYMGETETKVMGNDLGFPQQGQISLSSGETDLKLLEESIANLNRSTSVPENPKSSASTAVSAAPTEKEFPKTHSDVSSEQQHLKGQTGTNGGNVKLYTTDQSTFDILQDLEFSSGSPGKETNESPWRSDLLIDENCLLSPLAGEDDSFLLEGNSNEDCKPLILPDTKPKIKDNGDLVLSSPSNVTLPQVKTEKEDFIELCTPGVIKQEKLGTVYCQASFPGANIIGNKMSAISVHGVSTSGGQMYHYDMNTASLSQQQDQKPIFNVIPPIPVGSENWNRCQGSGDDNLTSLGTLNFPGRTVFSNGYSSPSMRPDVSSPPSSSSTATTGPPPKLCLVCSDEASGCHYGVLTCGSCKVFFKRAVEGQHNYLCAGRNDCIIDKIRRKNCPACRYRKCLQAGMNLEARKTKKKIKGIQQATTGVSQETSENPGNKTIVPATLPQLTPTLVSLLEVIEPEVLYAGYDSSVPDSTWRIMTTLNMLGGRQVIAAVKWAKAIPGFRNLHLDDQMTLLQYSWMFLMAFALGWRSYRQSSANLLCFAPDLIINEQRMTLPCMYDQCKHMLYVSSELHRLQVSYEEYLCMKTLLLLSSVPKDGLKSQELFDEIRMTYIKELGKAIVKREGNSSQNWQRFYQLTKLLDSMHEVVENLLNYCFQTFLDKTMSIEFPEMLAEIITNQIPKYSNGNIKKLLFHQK
Outline: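 Measures GR pathway activation through a GRE-beta-lactamase reporter stably integrated in HeLa cells, with 18 h compound treatment at 37 C and fluorescence detection using a FRET substrate.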

[10] = target: Glucocorticoid receptor (Homo sapiens) (UniProt P04150); assay: qHTS assay to identify small molecule antagonists of the glucocorticoid receptor (GR) signaling pathway (AID 720692; active = well fitted inhibition curve with a large enough effect in the signal ratio in the repeat runs, not every such curve was filed as active; the % refers to the signal ratio; also: potency is read from the fitted curve at half-maximal effect)
Outline: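 Tox21 10K library screened in concentration-response for blockade of dexamethasone (5 nM final)-induced GRE-bla reporter activity in HeLa cells; 18 h treatment, fluorescence read.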

[11] = qHTS assay to identify small molecule antagonists of the glucocorticoid receptor (GR) signaling pathway - cell viability counter screen (AID 720693); also: nearly all actives have a fitted effect of over 55% in size
[12] = qHTS assay for identifying genotoxic compounds that show differential cytotoxicity against isogenic chicken DT40 cell lines with known DNA damage response pathways - wild type cell line (AID 743012); also: nearly all actives have a fitted effect of over 60% in size; also: potency is read from the fitted curve at half-maximal effect
Outline: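 Endpoint: CellTiter-Glo luminescence, 30 min RT. Cells: wild type DT40, 300/well. Exposure: compounds in DMSO, 40 h, 37 C/5% CO2, after ~0.5 h pre-incubation.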

[13] = qHTS assay to identify small molecule antagonists of the androgen receptor (AR) signaling pathway - cell viability counter screen (AID 743033; also: nearly all actives have a fitted effect of over 45% in size)
[14] = target: Androgen receptor (Homo sapiens) (UniProt P10275); assay: qHTS assay to identify small molecule agonists of the androgen receptor (AR) signaling pathway (AID 743036; active = well fitted activation curve with a large enough effect in the signal ratio in the repeat runs, with a control signal flat, not every such curve was filed as active; the % refers to the signal ratio)
Chain of Androgen receptor (Homo sapiens) (P10275 whole entry, looked up): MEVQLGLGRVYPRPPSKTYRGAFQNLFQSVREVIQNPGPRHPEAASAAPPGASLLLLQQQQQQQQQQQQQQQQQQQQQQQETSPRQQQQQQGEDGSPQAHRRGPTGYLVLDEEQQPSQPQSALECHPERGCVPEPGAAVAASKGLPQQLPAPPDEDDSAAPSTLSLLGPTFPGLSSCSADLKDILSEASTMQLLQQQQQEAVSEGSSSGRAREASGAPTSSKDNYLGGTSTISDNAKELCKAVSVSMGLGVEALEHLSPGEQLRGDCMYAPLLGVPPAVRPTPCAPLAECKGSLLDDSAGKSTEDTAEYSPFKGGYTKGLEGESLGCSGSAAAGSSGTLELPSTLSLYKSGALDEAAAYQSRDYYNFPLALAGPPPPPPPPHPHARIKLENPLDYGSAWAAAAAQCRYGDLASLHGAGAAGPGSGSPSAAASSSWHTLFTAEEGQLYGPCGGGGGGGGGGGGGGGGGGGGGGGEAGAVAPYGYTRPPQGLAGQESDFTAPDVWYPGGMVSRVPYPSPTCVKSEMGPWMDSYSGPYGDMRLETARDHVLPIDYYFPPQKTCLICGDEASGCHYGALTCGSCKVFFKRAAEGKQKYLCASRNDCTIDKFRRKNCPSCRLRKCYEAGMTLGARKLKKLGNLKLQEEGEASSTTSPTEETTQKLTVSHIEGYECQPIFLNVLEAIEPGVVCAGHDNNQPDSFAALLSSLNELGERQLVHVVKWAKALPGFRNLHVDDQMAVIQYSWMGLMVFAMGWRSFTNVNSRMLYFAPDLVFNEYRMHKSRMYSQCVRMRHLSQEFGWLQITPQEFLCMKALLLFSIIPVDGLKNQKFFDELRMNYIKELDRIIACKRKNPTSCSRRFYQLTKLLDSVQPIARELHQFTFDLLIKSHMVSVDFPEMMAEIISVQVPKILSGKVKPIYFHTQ
Outline: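 Quantitative HTS of the Tox21 10K library in HEK293 cells bearing a stably integrated UAS-controlled beta-lactamase reporter. Compound exposure lasted 16 h at 37C. Reporter activity was detected by FRET substrate fluorescence after 2 h at room temperature.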

[15] = target: Androgen receptor (Homo sapiens) (UniProt P10275); assay: qHTS assay to identify small molecule agonists of the androgen receptor (AR) signaling pathway using the MDA cell line (AID 743040; also: nearly all actives have a fitted effect of over 20% in size; also: potency is read from the fitted curve at half-maximal effect)
Outline: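 Agonist activity is measured as luciferase luminescence in human MDA-kb2 cells whose MMTV reporter responds to both AR and GR. Compounds in DMSO incubate 16 h at 37C, 0% CO2, and ONE-Glo is read after 30 min.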

[16] = qHTS assay to identify small molecule antagonists of the androgen receptor (AR) signaling pathway using the MDA cell line - cell viability counter screen (AID 743041; also: nearly all actives have a fitted effect of over 45% in size)
Outline: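 qHTS viability read-out; MDA-kb2 AR-luc; R1881-stimulated; 16 h exposure at 37C, 0% CO2; CellTiter-Fluor, 30 min; fluorescence intensity.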

[17] = target: Androgen receptor (Homo sapiens) (UniProt P10275); assay: qHTS assay to identify small molecule antagonists of the androgen receptor (AR) signaling pathway using the MDA cell line (AID 743042; also: nearly all actives have a fitted effect of over 55% in size; also: potency is read from the fitted curve at half-maximal effect)
Outline: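 MDA-kb2 cells (human breast carcinoma, stably carrying an MMTV-luciferase reporter responsive to AR and GR) were plated at 3,000 cells/well and preincubated 5 hr at 37C, then given compound plus R1881 agonist for 16 h. ONE-Glo luminescence was read.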

[18] = qHTS assay for identifying genotoxic compounds that show differential cytotoxicity against isogenic chicken DT40 cell lines with known DNA damage response pathways - Rad54/Ku70 mutant cell line (AID 743015); also: nearly all actives have a fitted effect of over 60% in size; also: potency is read from the fitted curve at half-maximal effect
[19] = target: Androgen receptor (Homo sapiens) (UniProt P10275); assay: qHTS assay to identify small molecule antagonists of the androgen receptor (AR) signaling pathway (AID 743035; active = well fitted inhibition curve with a large enough effect in the signal ratio in the repeat runs, not every such curve was filed as active; the % refers to the signal ratio)
Outline: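 R1881 agonist challenge of a HEK293 UAS-beta-lactamase AR reporter line in the presence of compound (16 h, 37C); signal taken as FRET fluorescence after 2 h with LiveBLAzer B/G substrate at room temperature.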

[20] = qHTS assay for identifying genotoxic compounds that show differential cytotoxicity against isogenic chicken DT40 cell lines with known DNA damage response pathways - Rev3 mutant cell line (AID 743014); also: potency is read from the fitted curve at half-maximal effect; nearly all actives have a fitted effect of over 55% in size

Row | SMILES | Potency [1] | Potency [2] | Potency [3] | Potency [4] | Potency [5] | outcome [6] | Potency [7] | outcome [8] | Potency [9] | Potency [10] | Potency [11] | Potency [12] | Potency [13] | Potency [14] | Potency [15] | Potency [16] | Potency [17] | Potency [18] | Potency [19] | Potency [20]
1 | COc1ccc(CCNCC(O)COc2cccc(C)c2)cc1OC (configuration not stated) | inactive | inactive | inactive | inactive | inactive | inactive | inactive | inactive | inactive | inactive | inactive | 26.6 µM (active) | inactive | inactive | inactive | inactive | inactive | – | – | –
2 | O=P(O)(O)OC(Cn1cncn1)(Cn1cncn1)c1ccc(F)cc1F | inactive | inactive | inactive | inactive | inactive | inactive | inactive | inactive | inactive | inactive | inactive | inactive | inactive | – | inactive | inactive | inactive | inactive | inactive | –
3 | O=C(Nc1ccc(/C=C/c2ccc(NC(=O)c3cc(S(=O)(=O)O)c4cccnc4c3O)cc2S(=O)(=O)O)c(S(=O)(=O)O)c1)c1cc(S(=O)(=O)O)c2cccnc2c1O | inactive | inactive | inactive | inactive | inactive | inactive | inactive | inactive | inactive | inactive | inactive | inactive | inactive | – | – | inactive | – | – | – | –
4 | OC[C@H]1O[C@@H](O[C@H]2[C@H](O)[C@@H](O)[C@H](O)O[C@@H]2CO)[C@H](O)[C@@H](O)[C@@H]1O | inactive | inactive | inactive | inactive | inactive | inactive | inactive | inactive | inactive | inactive | inactive | inactive | inactive | – | inactive | inactive | inactive | inactive | inactive | –
5 | COc1ccc(C[C@@H](C)NC[C@H](O)c2ccc(O)c(NC=O)c2)cc1 | inactive | inactive | inactive | inactive | inactive | inactive | inactive | inactive | inactive | inactive | inactive | 29.8 µM (active) | inactive | – | – | inactive | – | – | – | –
6 | C#C[C@]1(O)CC[C@H]2[C@@H]3CCC4=CC(=O)CC[C@@H]4[C@H]3C(=C)C[C@@]21CC | inactive | inactive | inactive | inactive | inactive | inactive | inactive | inactive | inactive | 379 nM (active) | inactive | 29.8 µM (active) | inactive | – | – | inactive | – | – | – | –
7 | CCCCCCCCCCCCCCCCCC[N+](C)(C)CCC[Si](OC)(OC)OC | inactive | inactive | inactive | inactive | inactive | inactive | inactive | inactive | inactive | inactive | inactive | – | inactive | – | – | inactive | – | 10.6 µM (active) | – | 18.8 µM (active)
8 | O=C(O)C1=C(CSc2nnnn2CS(=O)(=O)O)CS[C@@H]2[C@H](NC(=O)[C@H](O)c3ccccc3)C(=O)N12 | inactive | inactive | inactive | inactive | inactive | inactive | inactive | inactive | inactive | inactive | inactive | inactive | inactive | inactive | 26.6 µM (active) | inactive | inactive | – | inactive | –
9 | CCCCC(=O)N(Cc1ccc(-c2ccccc2-c2nn[nH]n2)cc1)[C@@H](C(=O)O)C(C)C | inactive | inactive | inactive | inactive | inactive | inactive | inactive | inactive | inactive | inactive | inactive | inactive | inactive | – | – | inactive | – | inactive | – | –
10 | CCC(=O)NCCC1CCc2ccc3c(c21)CCO3 (configuration not stated) | inactive | inactive | inactive | inactive | inactive | inactive | inactive | inactive | inactive | inactive | inactive | 26.6 µM (active) | – | inactive | inactive | inactive | inactive | – | inactive | –
11 | O=S(=O)(O)c1cc(O)c2c(N=Nc3ccc(Nc4ccccc4)c4c(S(=O)(=O)O)cccc34)cc(S(=O)(=O)O)cc2c1 | inactive | inactive | inactive | inactive | inactive | inactive | inactive | inactive | inactive | inactive | inactive | – | – | inactive | inactive | – | 16.8 µM (active) | 13.3 µM (active) | inactive | 11.9 µM (active)
12 | CS(=O)(=O)OCCCNCCCOS(C)(=O)=O | inactive | inactive | inactive | inactive | inactive | inactive | inactive | inactive | inactive | inactive | inactive | inactive | inactive | – | – | inactive | – | inactive | – | –
